{"source": "PubChem BioAssay AID2314", "about": "(National Center for Advancing Translational Sciences (NCATS), 2010)", "note": "Out of some 300,000 compounds screened, about 37,000 (12%) were called active. The sample as a whole holds a higher share of actives than the screen did. Unmarked numbers belong to inactive results. No stated cut-off is given here; in the data, active means max response mostly above about 13% (no sharp cut-off); inactive means mostly below about 14%."}
{"assay": "Cycloheximide Counterscreen for Small Molecule Inhibitors of Shiga Toxin; further: read at 38.3 µM for the half of the compounds with a filed dose; 0% is about no effect", "conditions": "cell reporter, cycloheximide protein synthesis inhibition counterscreen; stronger effect = higher value"}
{"smiles": "NC(=O)N/N=C\\c1cccs1", "max response": "5.02%"}
{"smiles": "Cc1ccccc1N1CCN(C2CCCN(C(=O)c3ocnc3C)C2)CC1", "note": "(configuration not stated)", "max response": "1.48%"}
{"smiles": "COc1ccc(CC(=O)Nc2ccc(C(=O)NC(C)(C)C)cc2)cc1", "max response": "7.23%"}
{"smiles": "COCCn1c(SCC(=O)N2CCCCCC2)nc2c(c1=O)SCC2", "max response": "4.66%"}
{"smiles": "COc1cccc(CN(C)CC(O)COC(c2ccccc2)c2ccccc2C)c1", "note": "(configuration not stated)", "max response": "-4.62%"}
{"smiles": "COc1ccc2oc(C(=O)NCC(Cc3ccccc3)N(C)C)c(C)c2c1", "note": "(configuration not stated)", "max response": "12% (active)"}
{"smiles": "COc1cccc2cc(C(N)=O)/c(=N\\NC(=O)c3ccccc3)oc12", "max response": "36.9% (active)"}
{"smiles": "Cc1ccc(C(=O)COc2cccc(NC(=O)c3ccco3)c2)cc1", "max response": "4.03%"}
{"smiles": "CC(C)Oc1ccc(C(CC(=O)N2CCOCC2)C(C)C)cc1", "note": "(configuration not stated)", "max response": "0.501%"}
{"smiles": "COc1cc(C(=O)N2CCN(C/C=C/c3ccccc3)CC2)cc(OC)c1C", "max response": "-2.42%"}
{"smiles": "O=C(NC(=S)Nc1ccc(S(=O)(=O)Nc2ncccn2)cc1)c1cccc(Br)c1", "max response": "5.33%"}
{"smiles": "CC1C(=O)N(Cc2ccccc2)c2ccccc2N1C(=O)c1ccccc1", "note": "(configuration not stated)", "max response": "5.44%"}
{"smiles": "CN(Cc1cnccn1)C(=O)c1cc(COc2cccc(C(F)(F)F)c2)on1", "max response": "37.1% (active)"}
{"smiles": "COc1ccc(C(=O)COC(=O)Cn2cnc3c2c(=O)n(C)c(=O)n3C)c(OC)c1", "max response": "-1.6%"}
{"smiles": "COc1ccc(CCNC2=CC(=O)CC(C)(C)C2)cc1", "max response": "17%"}
{"smiles": "O=C(Cc1ccc(-n2c(=O)c3sccc3n(Cc3ccc(F)cc3)c2=O)cc1)NCc1ccco1", "max response": "-2.83%"}
{"smiles": "Cc1ccccc1NC(=O)NCC1CCN(Cc2cccc(Cl)c2)CC1", "max response": "-4.17%"}
{"smiles": "C/C=C(\\C)C(=O)NCCN1C2=NC[C@H](Cc3ccc(O)cc3)N2C[C@@H]1Cc1ccc(OC)cc1", "max response": "0.212%"}
{"smiles": "CC(C)c1ccc(OCC(=O)N2CCCN(C)CC2)cc1", "max response": "14.8%"}
{"smiles": "CS(=O)(=O)Nc1cccc(C2=NN(S(=O)(=O)c3ccccc3)C(c3cccs3)C2)c1", "note": "(configuration not stated)", "max response": "-3.68%"}
{"smiles": "CCN(CC)S(=O)(=O)c1ccc(N2CCCC2)c(NS(=O)(=O)c2cccs2)c1", "max response": "-6.15%"}
{"smiles": "O=C(NCc1ccco1)C1(c2ccc(Cl)cc2)CCCC1", "max response": "-3.56%"}
{"smiles": "CCN(CC)C(=O)C(=O)Nc1cccc(Br)c1", "max response": "36.1% (active)"}
{"smiles": "O=C(C1CCC1)N1CCN(c2ccccc2)CC1", "max response": "-0.903%"}
{"smiles": "CCOCCCNC(=O)C(NC(=O)c1ccc(=O)[nH]c1)c1ccc(C)cc1", "note": "(configuration not stated)", "max response": "-5.76%"}
{"smiles": "CCOc1ccc(C2c3[nH]c4ccccc4c3CCN2Cc2cccn2-c2ncccn2)cc1", "note": "(configuration not stated)", "max response": "0.0691%"}
{"smiles": "CC(=O)c1cc(-c2ccccc2)n(CCC(=O)NC2CCCCCC2)c1C", "max response": "-2.48%"}
{"smiles": "O=C(Nc1ccc2c(c1)OCCO2)c1ccoc1", "max response": "35.3% (active)"}
{"smiles": "Cc1cccc(NC(=O)C2CCCN(C(=O)NCc3ccccc3)C2)c1C", "note": "(configuration not stated)", "max response": "1.32%"}
{"smiles": "Cc1ccc(NC(=S)Nc2ncccc2C)c(C)c1", "max response": "42.7% (active)"}
{"smiles": "COc1ccc(C)cc1Nc1n[n+](-c2ccccc2)c(-c2cccc(Cl)c2Cl)s1", "max response": "-1.46%"}
{"smiles": "COCCN1C(=O)C(=O)/C(=C(/O)c2ccc(S(=O)(=O)N3CCOCC3)cc2)C1c1ccc(OC)c(OC)c1", "note": "(configuration not stated)", "max response": "-0.449%"}
{"smiles": "CCCn1nnc(NC(=O)COc2ccc(CC)cc2)n1", "max response": "3.91%"}
{"smiles": "O=C(Cn1cc(C(F)(F)F)ccc1=O)N/N=C/c1ccc(Cl)cc1Cl", "max response": "-2%"}
{"smiles": "Cc1nc2ccccc2nc1N/N=C/c1ccc(O)cc1O", "max response": "25% (active)"}
{"smiles": "O=C(O)c1ccccc1C(=O)Nc1ccccc1[N+](=O)[O-]", "max response": "0.991%"}
{"smiles": "CN(CC(=O)NCc1ccncc1)S(=O)(=O)c1ccc(Br)cc1", "max response": "-0.724%"}
{"smiles": "CCN(CC)C(=O)CSc1nc2ccccc2o1", "max response": "21.2% (active)"}
{"smiles": "O=C(CCS(=O)(=O)c1ccccc1)NC1CCCC1", "max response": "49.1% (active)"}
{"smiles": "COC(=O)c1ccc(-c2noc(CN(Cc3ccccn3)CC3CCCO3)n2)cc1", "note": "(configuration not stated)", "max response": "-2.22%"}
{"smiles": "CC(C)(C)NC(=O)CN(Cc1cccs1)C(=O)CNS(=O)(=O)c1ccccc1", "max response": "15.6% (active)"}
{"smiles": "O=[N+]([O-])c1cc([N+](=O)[O-])c2cccnc2c1O", "max response": "5.27%"}
{"smiles": "Cc1ccc2c(c1)N(C(=O)CCC(=O)N1CCc3ccccc3C1)CCO2", "max response": "13.8%"}
{"smiles": "COCCNC(=O)c1ccc(S(=O)(=O)c2ccc(Cl)cc2)c(NC(C)=O)c1", "max response": "-7.19%"}
{"smiles": "CCn1c(SCC(=O)NC2CCCC2)nnc1-c1ccoc1C", "max response": "-1.45%"}
{"smiles": "COC(=O)c1ccc(Oc2nc(NC(C)C)nc(SC)n2)cc1", "max response": "9.19% (active)"}
{"smiles": "Cc1cccc(NC(=S)NCc2ccc3[nH]c4c(c3c2)CCCC4)c1", "max response": "9.68%"}
{"smiles": "CCSc1nc2sc3c(c2c(=O)n1-c1ccc(C)cc1)CCN(C)C3", "max response": "-1.97%"}
{"smiles": "O=C(CCc1nnc(Cc2ccc3c(c2)OCO3)o1)NCCc1ccccc1Cl", "max response": "4.94%"}
{"smiles": "Nc1cccc(-c2cc(-c3ccccc3)nc(-c3cccc(N)c3)n2)c1", "max response": "-5.19%"}
{"smiles": "COc1ccc(OC)c(CCNC(=O)CCn2ccc3cc(S(=O)(=O)N4CCCC4)ccc32)c1", "max response": "-1.39%"}
{"smiles": "CCN(c1ccccc1)S(=O)(=O)c1ccc(NC(=O)C(C)(C)C)cc1", "max response": "-3.17%"}
{"smiles": "Clc1ccc(Nc2nc(-c3cccs3)cs2)nc1", "max response": "37.5% (active)"}
{"smiles": "O=C(O)CCCCc1nc2ccccc2s1", "max response": "3.94%"}
{"smiles": "CC1CCN(C(=S)c2ccc(-c3ccc(Cl)cc3Cl)o2)CC1", "max response": "8.41%"}
{"smiles": "CCOC(=O)n1c(SCC(=O)N(CC)CC)nc2ccccc21", "max response": "0.246%"}
{"smiles": "O=C1CC(Sc2ncn[nH]2)C(=O)N1c1ccccc1", "note": "(configuration not stated)", "max response": "-3.41%"}
{"smiles": "C/C(=N\\NC(=O)c1ccccc1C)c1ccc(N2CCOCC2)cc1", "max response": "18.1% (active)"}
{"smiles": "Cc1ccc(OCC(=O)c2cc(C)n(Cc3ccco3)c2C)c([N+](=O)[O-])n1", "max response": "43.4% (active)"}
{"smiles": "COc1ccc(N(Cc2ccc(N(C)C)cc2)C(=O)c2ccc(S(C)(=O)=O)cc2)cc1", "max response": "-1.82%"}
{"smiles": "Cc1ccc2c(N)c(C(=O)c3ccccc3)sc2n1", "max response": "29% (active)"}
{"smiles": "N[C@@H](Cc1c[nH]c2ccccc12)c1nnc(SCc2c(F)cccc2Cl)o1", "max response": "-4%"}
{"smiles": "Cc1ccc(-n2ncc3c(Nc4cccc(C(=O)O)c4)ncnc32)cc1", "max response": "45.3% (active)"}
{"smiles": "Cc1nn(CC(=O)NCCc2ccccc2)c(=O)c2cc3occc3n12", "max response": "-3.95%"}
{"smiles": "Cc1ccc(NC(=O)Nc2cccc(C(F)(F)F)c2)nc1", "max response": "9.81%"}
{"smiles": "COc1ccc(C(=O)NC(=S)NNC(=O)CCc2ccccc2)cc1", "max response": "10.3%"}
{"smiles": "Cc1cccc(NC(=O)CSc2nc3[nH]ncc3c(=O)[nH]2)c1", "max response": "6.25%"}
{"smiles": "CC(C)(C)c1ccc(/C=C/C(=O)NCCCn2ccnc2)cc1", "max response": "-3.02%"}
{"smiles": "COc1ccc(/C=C/C(=O)c2cc(Br)ccc(=O)c2O)cc1", "max response": "-1.31%"}
{"smiles": "CC1CCCCN1C(=O)Cn1c(=O)oc2cc(S(=O)(=O)N3CCCCC3)ccc21", "note": "(configuration not stated)", "max response": "-1.34%"}
{"smiles": "Cc1nc([N+](=O)[O-])cn1CC(=O)Nc1ccc(Cl)cc1", "max response": "-1.69%"}
{"smiles": "OCCN1CCN(c2nnc(-c3ccccc3)c3ccccc23)CC1", "max response": "-4.91%"}
{"smiles": "CC1C(=O)Nc2ccc(S(=O)(=O)N3CCN(c4ccccc4F)CC3)cc2NC1=O", "note": "(configuration not stated)", "max response": "-4.25%"}
{"smiles": "CNS(=O)(=O)c1cccc(C(=O)NCC2CCCCC2)c1", "max response": "-3.55%"}
{"smiles": "Cc1ccc(S(=O)(=O)N(C)CC(=O)NCCc2c[nH]c3ccccc23)cc1", "max response": "0.209%"}
{"smiles": "Cn1cc(Cl)c(C(=O)NNC(=S)Nc2cccc(Cl)c2)n1", "max response": "42% (active)"}
{"smiles": "CCC(C)[C@H](NC(=O)N1CCn2c1nc1ccccc12)C(=O)NCc1ccc(OC)cc1", "note": "(some centres not stated)", "max response": "7.87%"}
{"smiles": "Cc1cccc(NC(=O)CCN2CC(C)CC(C)C2)c1", "note": "(configuration not stated)", "max response": "-2.06%"}
{"smiles": "O=C(N/N=C/c1cccc2cccnc12)[C@H]1C[C@@H]1c1ccccc1", "max response": "8.61%"}
{"smiles": "O=C(CCS(=O)(=O)c1ccccc1)Nc1nc2c(s1)CCCC2", "max response": "5.94%"}
{"smiles": "CC(=O)c1ccc(NC(=O)CCNS(=O)(=O)c2cc(Br)cnc2N)cc1", "max response": "-6.69%"}
{"smiles": "Cc1c(Cl)cccc1NC(=S)NCC(O)c1ccccc1", "note": "(configuration not stated)", "max response": "7.6%"}
{"smiles": "COc1cc(NC(=S)NCCSc2ccc(C)cc2)cc(OC)c1", "max response": "2.45%"}
{"smiles": "COCCNC(=O)c1ccc(N2CCC3(CC2)OCCO3)c([N+](=O)[O-])c1", "max response": "-2.09%"}
{"smiles": "COCCn1c(=O)[nH]c(=O)c2cc(C(=O)c3cc(OC)ccc3O)cnc21", "max response": "-3.24%"}
{"smiles": "COc1cc(SC)ccc1C(=O)Nc1cc(C)ccn1", "max response": "40.1% (active)"}
{"smiles": "COc1cc(NC(=O)CCS(=O)(=O)c2ccc3c(c2)oc(=O)n3C)cc(OC)c1", "max response": "-9.36%"}
{"smiles": "CCN=C1S/C(=C\\c2cc(Br)ccc2OCC(=O)OCC)C(=O)N1CC", "max response": "2.07%"}
{"smiles": "CC1CN(S(=O)(=O)c2ccc(C(=O)Nc3sccc3C(N)=O)cc2)CC(C)O1", "note": "(configuration not stated)", "max response": "-0.296%"}
{"smiles": "CCC(C)c1ccc(NC(=S)N2CCCC2)cc1", "note": "(configuration not stated)", "max response": "35.2% (active)"}
{"smiles": "COc1ccc(CC(=O)NC(C)CCc2ccccc2)cc1", "note": "(configuration not stated)", "max response": "-0.862%"}
{"smiles": "O=C(NC1CCCC1)C(NS(=O)(=O)c1ccc(Br)s1)c1ccccc1", "note": "(configuration not stated)", "max response": "7.24%"}
